system: PPARg DBDmut IVT, anti-PPARg (DBD mutation: PPARg1 K132A/R137A, NR concentration 270 nM); experiment: PBM binding z-score (relative to random genomic background probes); higher = stronger binding; sequences stand for … in GC…GCGATTGACAGCGTAGAATGAAGG
How it was run: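 Antibodies against each partner of ligand-free nuclear receptor dimers (one per run) detected binding on custom Agilent 4×180K protein-binding microarrays after 1 h incubation. The double-stranded probes had 34-nt variable regions carrying direct-repeat seeds, single-nucleotide variants, half-site ablations and random human genomic background sequences. Binding z-scores, from regression-normalized fluorescence, use the random background probes as reference.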

Sequence	PBM binding z-score
CCTTACGGGACACTGACAGGTTATAGCATTTGGA	-0.682
AGAACGAGGGCAATGAGTTGAGAGCACGGGTGGC	-0.139
CCTGCTAGGTCAATGGTCGGCTAAAGCAGCTCGC	-0.553
CCGACTGGGGCTAAGGTTACCATACTCAGTACGA	-0.925
CTTCCAAGGTCAATGCTAGGTCAGTGAAAGCATT	0.112
CATACTGGGCCAAAGGTCATTGATTCCAATGCTC	1.07
AGAACGAGGGCACGCTGAGTTGCTAGCAGAGTAG	-0.499
CCTCGGAGGACCACAGGAGGTCAGAGCTGCCAGA	-1.46
AGTCAAAGTTCAGGACGAGGTTACGTAAAGCACG	0.266
TCTAGTTGGTCACGGACGTCACACACGACGGGTA	1.25
TAGCCTAGGTCATTGCGCCAGTATAGTACGCATC	0.064
TCTTTTAGATCAAGCAGGTTAAGAAAGCCTGAGT	1.17
CATACAGGGTCAGCTAGGCCACAGTAGGGACGGC	0.0227
GCTAGTTGGTCAGTAAAAGGTCACACGCCGGTCG	0.255
ACAGACAAGTGAGTGAAGGTAACTCAGCTGGACG	0.39
CCTACTGGGCCATTCAGAGGTCTTTGATCATATG	-0.677
CCGACTGGGGTAGAAAGGTTACCATACCATCCGG	-0.59
CCGACTGGGGCATAAGGTTAGCATAAGCCAGCCC	-1.75
CGTCAAAGTTCCACTAAGGTAACGTAAAGCACGC	0.445
CCGACTGGGGCAGATAGGTTACCATACCATCCGG	-0.883
CATACAGGGTCAGCTAGGCGAGAGTAGGGACGGC	0.468
GGAACGAGGGCAAGTTGATCGCAGAGTTTGATGG	-0.887
